Only a selection was taken, and hits are over-represented in it overall.
FECH block = inhibitors of human ferrochelatase; P22830; purified FECH, Ni-mesoporphyrin absorbance 550 nm; calls only at 10 µM (by protocol); 3.3% of 20,000 active; AID 1671448;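 active means enzyme reaction rate more than 3 SD below the solvent-only control wells on the same plate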;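 further: lower slope than DMSO wells means FECH inhibition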
Target sequence (P22830 whole entry, looked up): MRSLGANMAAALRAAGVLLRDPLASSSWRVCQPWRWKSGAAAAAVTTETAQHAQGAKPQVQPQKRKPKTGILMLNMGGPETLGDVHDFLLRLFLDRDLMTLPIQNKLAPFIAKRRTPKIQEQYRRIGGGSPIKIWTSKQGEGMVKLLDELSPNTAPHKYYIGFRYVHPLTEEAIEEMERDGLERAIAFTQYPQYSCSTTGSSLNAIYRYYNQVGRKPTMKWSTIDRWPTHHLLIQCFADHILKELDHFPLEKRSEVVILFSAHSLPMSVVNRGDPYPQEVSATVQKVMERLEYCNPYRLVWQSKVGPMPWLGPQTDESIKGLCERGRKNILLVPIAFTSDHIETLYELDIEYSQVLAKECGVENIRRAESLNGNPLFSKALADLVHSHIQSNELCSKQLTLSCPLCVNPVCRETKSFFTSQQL
The depositor's hits bear a star; i = inactive; + = active, no number.

SMILES	FECH block
O=C(N[C@@H]1CCC[C@H]1OCc1ccccc1)c1cc2n(n1)CCCNC2	i
Cc1ccc(-c2ccc(N3CCC(C(=O)Nc4ccc5c(c4)OCO5)CC3)nn2)cc1	i
CCCc1nc(CN(CC)C(=O)c2cc(-c3ccccc3)nn2C)no1	i
COc1ccc(C)cc1NC(=O)CN1c2ccc(Br)cc2-c2ccccc2S1(=O)=O	+
Cc1cc(N2CCC(Nc3ncccn3)CC2)nc(-c2cccnc2)n1	i
CCc1c(C)nc2ncnn2c1Sc1ccc(NC(=O)Nc2ccc(OC)cc2OC)cc1	+
CC(C)CC(=O)Nc1nc2n(n1)C(c1ccccc1Cl)C=C(c1ccccc1)N2 (stereo not drawn)	i
CCc1c(C)nc2ncnn2c1Sc1ccc(NC(=O)Cc2ccc(OC)cc2)cc1	i
Cc1ccsc1[C@@H]1CCN(Cc2cncn2Cc2ccccc2)C[C@H]1O	i
COc1ccc(NC(=O)CN2CCN(Cc3ccccc3C)S2(=O)=O)c(OC)c1	i
Cc1ccc(CC(=O)Nc2ccnn2C(C)C)cc1F	i
NS(=O)(=O)c1ccc(NC(=O)c2nc(S(=O)(=O)Cc3ccc(F)cc3)ncc2Cl)cc1	i
COc1ccc2[nH]c(C(=O)NCCc3ccccn3)c(C)c2c1	i
O=S(=O)(Nc1nc2n(n1)C(c1ccc(F)cc1)C=C(c1ccccc1)N2)c1ccccc1 (stereo not drawn)	i
O=C(NCc1ccccn1)C1(Oc2cccc3ncccc23)CCNCC1	i
COc1ccc(Cl)c(CN2CCN(c3ncc(F)cn3)CC2)c1F	i
COc1cccc(C(=O)Nc2cc(C)nn2-c2ncnc3c2cnn3-c2cccc(Cl)c2)c1OC	i
COc1ccc(OC)c(Nc2nc(N3CCC(C)CC3)nc3c2cnn3-c2ccccc2)c1	i
COCCn1c(CNC(=O)CCc2ccc(OC)cc2)nc2cccnc21	i
C#CCN(C)C(=O)C(C)N(c1ccccc1)S(C)(=O)=O (stereo not drawn)	i
C=C(C)CN(C)Cc1ccc(C(=O)Nc2ccc3c(c2)OCO3)cc1	i
CC(NC(=O)CSc1nc2ccccc2c(=O)[nH]1)c1cnn(C)c1 (stereo not drawn)	i
O=S(=O)(c1ccc(Br)cc1)N1CCN(c2cc(-c3cccc(F)c3)ncn2)CC1	i
O=C1CN(Cc2ccc(F)cc2)S(=O)(=O)c2ccccc2N1Cc1ccccc1	i
Cc1ccc(NC(=O)CSc2cc(N3CCCCC3)ncn2)cc1F	i
SMILES	FECH block
O=c1c(Nc2ccc(F)cc2Cl)c(-c2ccc3c(c2)CCCC3)c1=O	+
Cc1ccc(NC(=O)CC(=O)NCCSc2nccn2C)c(C)c1	i
COC(=O)c1cc2n(n1)CCN(c1ccnc(SC)n1)C2	i
CCC(C(=O)N(Cc1nc2nc(C)cc(C)n2n1)c1cccc(C)c1)c1ccccc1 (stereo not drawn)	i
CCc1ncc(C(=O)N2CCc3nnc(CCc4ccccc4)n3CC2)cn1	i
Cc1ccccc1CN1CCN(CC(=O)Nc2ccc(Br)cc2)S1(=O)=O	i
Cc1cccc(OCC(=O)Nc2ccc(C)c(OCc3cc(=O)n4cccc(C)c4n3)c2)c1	+

Source: PubChem (Corson Lab, School of Medicine, Indiana University)
